DRD3 antagonist: antagonists of human D3 dopamine receptor; P35462; D3R cells, DiscoveRx beta-arrestin luminescence, antagonist mode; stronger effect = lower value; AID 652054; max response, negative = inhibition, %; 360,000 compounds, 2.5% hits; in the data active means max response below about -50%; further: on the % scale 0 is the no-effect control and ±100 the full control effect
Target sequence (P35462 whole entry, looked up): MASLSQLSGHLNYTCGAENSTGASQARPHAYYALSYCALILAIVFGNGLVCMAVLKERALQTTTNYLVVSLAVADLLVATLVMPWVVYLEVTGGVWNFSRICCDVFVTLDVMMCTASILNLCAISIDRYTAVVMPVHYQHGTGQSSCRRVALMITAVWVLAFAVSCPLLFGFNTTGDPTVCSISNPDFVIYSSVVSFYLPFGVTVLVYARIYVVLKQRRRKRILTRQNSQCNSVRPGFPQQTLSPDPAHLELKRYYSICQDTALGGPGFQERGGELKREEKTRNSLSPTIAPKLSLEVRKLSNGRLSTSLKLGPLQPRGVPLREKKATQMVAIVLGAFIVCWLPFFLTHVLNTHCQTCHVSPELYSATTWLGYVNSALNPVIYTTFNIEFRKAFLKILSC
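Cells expressing the human receptor were seeded at 1500 cells/well, incubated overnight at 37 degrees C in 5% CO2, then exposed to library compounds with dopamine controls for 90 minutes at 37 degrees C before luminescent detection.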
D1 antagonist: antagonists of human D1 dopamine receptor. 360,000 compounds, 3.2% hits. P21728. activity change, negative = inhibition, % at 10 µM. HEK293 TREx D1 cells, calcium flux, dopamine EC80; stronger effect = lower value; in the data active means activity change below about -30%; further: on the % scale 0 is the no-effect control and ±100 the full control effect
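Kinetic fluorescence of a calcium dye serves as the read-out. D1-expressing Hek293 Trex cells, induced overnight at 30 C, are exposed to compound for 180 s before an EC80 dopamine addition, then read 180 s further.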
D3 ag: D3 dopamine receptor (human) agonism; 410,000 compounds, 0.58% hits; D3R DiscoveRx beta-arrestin cells, luminescence, 90 min; max activation, %; P35462; in the data active means max activation above about 30%; further: 0% is about no effect
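Cells at 1500/well, incubated overnight, then treated with pinned compounds (dopamine as control) for 90 min at 37 degrees C. DiscoveRx reagent added for 30 - 60 minutes at room temperature; luminescence read.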
D1 PAM: potentiators of human D1 dopamine receptor | HEK293 TREx D1 cells, calcium flux, dopamine EC20 potentiation | potentiation, % at 10 µM | 360,000 compounds, 0.036% hits; in the data active means potentiation above about 30%; further: 0% is about no effect
D1 agonist: agonists of human D1 dopamine receptor | P21728 | HEK293 T-REx D1 cells, calcium flux, agonist mode | activation, % at 2 µM | 360,000 compounds, 1% hits | AID 504660; in the data active means activation above about 30%; further: 0% is about no effect
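Tetracycline-induced HEK293 TREx D1 cells, force-coupled to calcium signalling, were dye-loaded with a no-wash calcium kit. Compound was pin-added after a 10 s baseline. Fluorescence was read kinetically at 1 cycle/s for 180 s, with calcium rises flagged as agonism.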
Starred values were filed as active, the others as inactive; u = inconclusive; x = no result given; ! = repeats disagree. Most compounds without a hit are left out; they make up all but 6% or so of the library.

SMILES	DRD3 antagonist	D1 antagonist	D3 ag	D1 PAM	D1 agonist
CC(OC(=O)c1ccccc1O)C(=O)Nc1ccc(Cl)cn1 (stereo not drawn)	-26	-11	-4	0	1
CCNC(=O)NC(=O)c1csc([N+](=O)[O-])c1	18	0	14	-4	1
Cc1ccc(N2CCN(C(=O)NC3CCCCC3)CC2)c(C)c1	11	-6	-2	-4	21
O=C(CCc1nc(-c2cccs2)no1)Nc1cccc([N+](=O)[O-])c1	x	-34*	5	-2	15
O=C(CCCN1C(=O)/C(=C\c2cccs2)SC1=S)Nc1ccc(C(=O)O)cc1	-22	12	1	-2	3
CC(OC(=O)CCN=C1NS(=O)(=O)c2ccccc21)C(=O)Nc1ccccc1F (stereo not drawn)	-7	1	4	2	9
COc1ccc(S(=O)(=O)N2CCN(Cc3cccc(F)c3)CC2)cc1	-24	x	-5	x	x
COc1ccc(NC(=O)Cn2ncc3c2-c2ccccc2OC3)cc1Cl	x	-3	5	-3	11
COc1ccc(C2C=C(c3ccccc3)Nc3nc(NC(=O)c4ccc(C)cc4)nn32)cc1 (stereo not drawn)	x	19	-1	-2	-1
CCn1cc(C(=O)O)c(=O)c2cc(F)c(N3CCNCC3)cc21	x	-48*	-5	-5	-1
Cc1ccc(S(=O)(=O)N2CCN(C(=O)c3ccnn3C)CC2)cc1C	-1	-34*	-1	-5	1
CCCS(=O)(=O)N1CCCC(C(=O)NCCc2ccc(Cl)cc2)C1 (stereo not drawn)	-63*	-31*	-8	5	1
CC(C)[C@H](CN1CCC[C@H]1CN1C(N)=NC[C@@H]1Cc1ccccc1)N1C[C@@H](Cc2ccccc2)N(CCc2ccc(Cl)c(Cl)c2)C1=N	-29	x	-11	x	x
CC1CC(C)CN(CCCOc2ccccc2[N+](=O)[O-])C1 (stereo not drawn)	u	-3	-7	-3	7
COC(=O)[C@@H]1[C@@H](C#N)C2(c3ccccc3-c3ccccc32)N(c2ccc(Cl)cc2)N1C#N	-54*	1	-6	-6	4
COC(=O)C1=C(C)N(Cc2ccccc2)C(=O)N[C@H]1c1cccs1	-55*	-15	-5	-7	2
CC(=O)N1CCN(C(c2ccccc2)c2ccccc2)CC1	6	x	19	x	x
CN=c1sc(C(=O)Nc2cccc(Cl)c2)cc(=O)n1C	-51*	-3	-8	-6	6
Cc1nc2cc(-c3ccccc3)nn2c(C)c1CCC(=O)NCc1ccco1	6	-32*	5	x	4
CCOc1ccc(/C=C2\SC(=S)N(C(C(=O)O)c3ccccc3)C2=O)cc1OC (stereo not drawn)	23	12	-3	-2	3
O=C1/C(=C/c2ccc(Br)cc2)Oc2cc(O)ccc21	25	-10	13	-6	45*
CCN(CC)CCCNC(=O)CSc1nc(-c2ccc(F)cc2)cc(C(F)(F)F)n1	-13	-41*	-8	-4	15
O=C1Nc2ccccc2C1(c1ccccc1)c1ccccc1	-25	7	-4	-6	33*
CN1CCc2c(sc3nc(SCC(=O)NCc4ccco4)n(-c4ccccc4)c(=O)c23)C1	1	-33*	0	-8	3
OCCC1CN(Cc2cccn2-c2cccnc2)CCN1C1CCCCC1 (stereo not drawn)	4	-7	-9	-4	3
SMILES	DRD3 antagonist	D1 antagonist	D3 ag	D1 PAM	D1 agonist
Cn1nnc2c[n+](CC(=O)c3ccc4ccccc4c3)cc(Br)c21	-53*	-6	-12	-1	3
COc1ccc(F)cc1C(=O)C1CCCN(Cc2cnc(N3CCCC3)s2)C1 (stereo not drawn)	-59*	5	-26	7	4
Cc1cccc(C(=O)N2CCc3cc(-c4csc(NC(=O)CN5CCCC5)n4)ccc32)c1	-6	-31*	-8	7	7
COc1cccc(NC(=O)CN(Cc2ccccc2)S(=O)(=O)c2ccc3nc(C)sc3c2)c1	x	-45*	-8	-7	21
CC1(c2ccc(OC(F)F)cc2)NC(=O)N(CC(=O)Nc2ccc(F)cc2)C1=O (stereo not drawn)	-9	-1	5	-4	19
CCOC(=O)C1=C(O)/C(=C/c2ccc(OCC(=O)O)c(OC)c2)SC1=Nc1ccc(OCC)cc1	16	4	2	-1	3
O=C(COC(=O)c1cc(=O)c2ccccc2o1)NCc1ccc(Cl)cc1	u	x	-10	x	x
COc1ccc(NC(=O)CN2CCN(c3ccccc3F)CC2)cc1	-87*	-6	-11	-2	1
O=c1c2c3c(sc2nc2n1CCC2)CCCCC3	0	9	5	3	2
Cc1[nH]c2ccccc2c1/C=N/Nc1ccc([N+](=O)[O-])cc1	u	-4	-16	-9	125*
COC(=O)C1CCN(Cc2ccc(C)cc2)CC1	u	10	0	-7	1
COc1ccc(NC(=O)c2sc3nc4c(cc3c2N)CCCCCC4)cc1Cl	x	-9	6	-1	1
CC1CCCC(C)N1CCCNC(=O)Cn1ncc2c3ccccc3n(C)c2c1=O (stereo not drawn)	-4	9	-3	2	1
CC(=O)c1cccc(NC(=S)NC(=O)Cc2ccc(Cl)cc2)c1	-12	-1	-3	-5	63*
Cc1oc(-c2ccccc2Cl)nc1CN1CCCCC1c1cccnc1 (stereo not drawn)	-13	-32*	1	-8	-1
O=C(NCCS(=O)(=O)NCCc1ccccc1)c1ccccc1	0	-10	-8	-11	0
CN(C(=O)c1cccc(NC(=O)Cc2ccc(NC(=O)C3CCCN(C(=O)C4CCCC4)C3)cc2)c1)C1CC1 (stereo not drawn)	1	x	1	x	x
CC1(C)CN=c2s/c(=C\c3ccc(Cl)cc3)c(=O)n2C1	-10	8	-4	-7	33*
CCOCC(=O)Nc1cc(C(F)(F)F)ccc1Oc1cccc(Br)c1	-24	3	-11	1	5
O=C(NNC(=O)C1CCN(C(=O)Nc2ccccc2)CC1)c1ccc(F)cc1	-18	6	-11	-2	1
O=C(CN1CCC(n2nnc3cc(F)ccc32)CC1)Nc1ccc2c(c1)CCC2	-76*	-18	-11	-7	-1
Cc1ccc(CNC(=O)CCSCc2cnn(-c3ccccc3)c2-n2cccc2)cc1	x	-34*	1	-3	-2
O=C(Nc1ccc(F)cc1)c1ccc(Br)c(S(=O)(=O)N2CCOCC2)c1	-3	-6	2	x	23
COc1ccccc1-c1nc(C(=O)NCC2CCCO2)cc2c1[nH]c1ccccc12 (stereo not drawn)	27	-10	3	0	1
COc1ccccc1NC(=O)NCC(c1ccco1)N1CCCCC1 (stereo not drawn)	u	-41*	-15	-4	5
